# A selection: hits, their analogues and other compounds. The true share with any hit is near 7.6%.
# KB-3-1 tox: kills parental KB-3-1 adenocarcinoma cells. actives 1.4% (n = 400,000). KB-3-1 viability, CellTiter-Glo ATP luminescence, 72 h. Potency, µM (highest dose often 46.1 µM), actives largely listed as cytotoxic. AID 1347075; further: potency means the concentration at half of the fitted maximal effect; on the % scale 0 is the no-effect control and ±100 the full control effect; nearly all actives have a fitted effect of over 60% in size
#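 Here the drug-naive KB-3-1 line serves as comparator for MDR sub-line selectivity; cells received compound titrations, 72 h at 37 °C, then CellTiter-Glo readout.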
# hERG WT inh: KCNH2 (human, wildtype) channel inhibition; U2OS, BacMam KCNH2, thallium flux FluxOr; stronger effect = lower value; activity change, % at 1.84 µM; actives 0.37% (n = 340,000); AID 720551;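 active means maximum activity change below -70%; inconclusive means maximum activity change between -70% and -50%; inactive means maximum activity change above -50%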; further: on the % scale 0 is the no-effect control and ±100 the full control effect
# Target sequence (Q12809 whole entry, looked up): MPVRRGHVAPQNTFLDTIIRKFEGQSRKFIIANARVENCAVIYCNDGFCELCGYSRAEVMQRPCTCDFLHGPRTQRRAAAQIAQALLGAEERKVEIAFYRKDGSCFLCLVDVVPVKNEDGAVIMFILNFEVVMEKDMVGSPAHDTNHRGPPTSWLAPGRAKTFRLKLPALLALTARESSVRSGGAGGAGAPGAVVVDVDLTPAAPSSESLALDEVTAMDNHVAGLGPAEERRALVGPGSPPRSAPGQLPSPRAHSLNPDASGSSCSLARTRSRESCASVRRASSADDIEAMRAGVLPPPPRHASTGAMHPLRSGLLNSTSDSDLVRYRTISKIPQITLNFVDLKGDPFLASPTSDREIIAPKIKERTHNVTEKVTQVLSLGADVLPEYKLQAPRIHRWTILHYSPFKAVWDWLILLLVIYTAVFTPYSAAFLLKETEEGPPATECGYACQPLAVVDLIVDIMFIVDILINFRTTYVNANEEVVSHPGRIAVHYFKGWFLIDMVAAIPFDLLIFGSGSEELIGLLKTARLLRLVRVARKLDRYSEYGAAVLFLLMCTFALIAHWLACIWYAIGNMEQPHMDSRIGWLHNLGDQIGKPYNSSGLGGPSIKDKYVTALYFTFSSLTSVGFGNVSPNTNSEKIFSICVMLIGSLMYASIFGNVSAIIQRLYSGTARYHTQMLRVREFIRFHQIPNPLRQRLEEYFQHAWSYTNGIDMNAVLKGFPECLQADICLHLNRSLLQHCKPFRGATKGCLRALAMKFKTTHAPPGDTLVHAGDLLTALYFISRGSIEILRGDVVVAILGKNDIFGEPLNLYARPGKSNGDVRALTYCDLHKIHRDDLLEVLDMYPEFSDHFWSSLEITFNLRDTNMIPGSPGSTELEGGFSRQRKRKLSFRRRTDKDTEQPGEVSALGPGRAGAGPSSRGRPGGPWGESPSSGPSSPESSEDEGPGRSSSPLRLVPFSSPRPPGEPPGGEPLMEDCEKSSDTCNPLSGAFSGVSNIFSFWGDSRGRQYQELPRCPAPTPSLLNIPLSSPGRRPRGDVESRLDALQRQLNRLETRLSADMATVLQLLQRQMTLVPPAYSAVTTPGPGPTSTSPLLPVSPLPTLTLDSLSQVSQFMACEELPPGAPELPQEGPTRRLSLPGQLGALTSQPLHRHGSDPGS
#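 U2OS cells were transduced with wild-type KCNH2 virus (2.03 x 10^8 / mL) for 4 h at room temperature, then cultured overnight at 37 C. Thallium flux was read with FluxOr dye. Rate constants were normalized to DMSO controls.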
# KCNH2 3.1 block: blocks the human KCNH2 3.1 channel isoform; activity change, % (tested at about 1.8 µM); actives 0.95% (n = 340,000); U2OS KCNH2 3.1, thallium flux FluxOr; stronger effect = lower value; AID 720553;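 active means maximum activity change below -70%; inconclusive means maximum activity change from -70% to -50%; inactive means maximum activity change above -50%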;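 further: thallium influx rate constant from kinetic fluorescence after stimulation buffer; on the % scale 0 is the no-effect control and ±100 the full control effect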
#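 Kinetic fluorescence (2 min after stimulation buffer) measures Tl+ influx through KCNH2 3.1 expressed by viral transduction in U2OS cells; the rate constant is normalized against DMSO controls serving as positive and negative references.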
# SW480 rerep: induces DNA re-replication in SW480 colon adenocarcinoma cells. SW480 DNA re-replication, Hoechst DNA content imaging, 48 h. Potency, µM (top dose mostly 46.1 µM), inactives show top-dose re-replication activation, actives largely listed as activators. actives 1.8% (n = 340,000); further: potency means the concentration at half of the fitted maximal effect; % of control where 0% means no effect; nearly all actives have a fitted effect of over 55% in size
#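 Readout is total intensity of Hoechst-stained nuclei, excited at 405 nm and collected at 500-530 nm. Compound treatment lasted 48 hr at 37 C in 5% CO2 before staining.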
# MCF10A rerep: inducers of DNA re-replication in MCF 10A breast cells | Potency, µM (doses to about 46.1 µM), inactives show top-dose activity, positive = re-replication, most hits filed as activators | actives 2.9% (n = 350,000) | AID 624296 | MCF 10A DNA re-replication, Hoechst nuclear intensity, 48 h; further: potency means the concentration at half of the fitted maximal effect; % of control where 0% means no effect; nearly all actives have a fitted effect of over 50% in size
# KB-V1 cytotox: kills drug-selected multidrug resistant KB-V1 cells | KB-V1 MDR cells viability, CellTiter-Glo, 72 h | Potency, µM (top dose mostly 46.1 µM), usual class: cytotoxic | actives 3.4% (n = 400,000) | AID 1347076; further: potency means the concentration at half of the fitted maximal effect; on the % scale 0 is the no-effect control and ±100 the full control effect; nearly all actives have a fitted effect of over 60% in size
#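 In this primary screen, KB-V1 cells overexpressing P-gp are incubated with library compounds (lowest to highest concentration) for 72 h at 37 degrees C before a luminescent ATP viability read.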
# Numbers without * were called inactive; i = inactive; ? = inconclusive; . = no result given; [ ] = another dose, or the depositor's remark. Unless noted, the call rests on the fitted dose curve; in most records, active means well fitted curve in the direction sought with a large enough effect; inconclusive means small, poorly fitted or top-dose-only effect, or another doubt; inactive means no such curve, though single readings can be large; an effect the other way counts as inactive or inconclusive.
SMILES,KB-3-1 tox,hERG WT inh,KCNH2 3.1 block,SW480 rerep,MCF10A rerep,KB-V1 cytotox
CCOC(=O)c1cnc2ccc(OCC)cc2c1Nc1cc(Cl)c(OC)cc1OC,i,.,.,.,.,i
CC1=NN(C(=O)c2ccc(Cn3nc(C)c([N+](=O)[O-])c3C)cc2)C(O)(C(F)(F)F)C1 (configuration not stated),i,-4,-22,16%,?,9.2µM*
Cc1cc(N(C)C)c(C)cc1/C=C/c1ccnc2ccccc12,2.9µM*,.,.,.,.,6.5µM*
C#CCn1c(=NC(=O)c2ccc(S(=O)(=O)N3CCc4ccccc4C3)cc2)sc2cc(S(N)(=O)=O)ccc21,?,2,-21,?,4.1µM*,?
COc1cc(Cl)c(C)cc1NC(=O)CCc1c(C)nc2c3cccnc3nn2c1C,i,.,.,.,.,i
O=C(CCc1nnc2ccc(NCc3ccccc3)nn12)NC1CCCC1,i,-9,-75*,3%,1%,i
CCCCC[C@H](O)/C=C\[C@H]1[C@H](C/C=C\CCCC(=O)O)[C@@H](O)C[C@H]1O (tested in a mixture with another compound),.,.,.,2%[20.6 µM],5%[20.6 µM],.
COc1ccc(NC(=S)N2CCN(S(=O)(=O)c3ccc(F)cc3)CC2)cc1,i,-1,14,-11%,-1%,i
Cc1cc2c(sc3ccccc32)c(C)n1,?,4,4,-17%[9.22 µM],-4%,21µM*
O=C(c1cccc(S(=O)(=O)N2CCCCCC2)c1)N1CCN(c2ccccc2F)CC1,i,14,-16,14%,15%,?
Cc1cccc(N2CCN(C(=O)CCS(=O)(=O)c3ccc(Br)cc3)CC2C)c1 (configuration not stated),i,1,-18,-2%,7%,?
Cc1nc2ccccc2c(=O)n1/N=C/c1c(O)ccc2oc3c(c12)CCCC3,?,-1,-2,17%,1%,18µM*
COCC(=O)N1CCC(Oc2ccc(C(=O)NCCCC3CCCC3)cc2)CC1,?,-12,.,-4%,-9%,9.2µM*
O=C(CC(SCc1ccco1)c1ccc(O)cc1)c1cccs1 (configuration not stated),21µM*,22,-2,-3%,?,i
Cc1ccc2nc(-c3ccc(N)cc3)sc2c1,?,1,5,13%,21%,i
COc1cccc(N2[C@@H](CC(C)=O)c3ccc(/C=C/C(C)=O)cc3S2(=O)=O)c1,?,10,1,11%,21µM*,?
Nc1nc(CN2CCN(c3ccccn3)CC2)nc(Nc2ccc(Cl)cc2)n1,?,-104*,-21,11%,18%,i
Cc1nc(NCc2ccco2)c2c(C)c(C)sc2n1,12µM*,-10,7,?,24%,?
O=C(O)c1sccc1S(=O)(=O)N1CCOCC1,i,-4,4,-3%,-6%,i
CC(C)CC(=O)Nc1c2c(nn1-c1cccc(Cl)c1)CS(=O)(=O)C2,i,.,-17,6%,14%,i
CC(C)COC(=O)c1ccc2c(c1O)C(=O)c1ccccc1C2=O,i,38,-2,?,?,15µM*
COc1ccc(O)c(/C=N/NC(=O)c2ccc(OCc3cccc(Br)c3)cc2)c1,?,5,-9,4.1µM*,?,3.3µM*
Cc1ccc2c(c1)NC(c1cccnc1)=NC(c1ccc(F)cc1)=N2,?,.,.,.,.,i
Cc1ccc(-c2cc(-c3ccc(C)o3)nc(N)c2C#N)cc1,i,-3,13,23µM*,?,i
Cc1cc(C)c(NC(=O)c2c(C)nn(-c3ccc(F)cc3)c2-n2cccc2)c(C)c1,?,.,.,.,.,i
SMILES,KB-3-1 tox,hERG WT inh,KCNH2 3.1 block,SW480 rerep,MCF10A rerep,KB-V1 cytotox
Cc1ccc(C)c(OCCCCN2CCNCC2)c1C,i,-1,-88*,3%,22%,i
COc1cc(-c2nc(-c3ccc(NC(=O)c4ccc(Br)o4)cc3)no2)cc(OC)c1OC,i,-2,-19,17%,5.2µM*,?
CC(=O)N/C(=C\c1cccc([N+](=O)[O-])c1)C(=O)NC1CCCCC1,i,-6,?,19%,27%,?
Cc1ccc(C)c(Cn2c3ccccc3c3cnn(CC(=O)NCCCN4CCCCC4)c(=O)c32)c1,i,-6,-11,23%,?,i
CC1CCCN(c2ncnc3c2cnn3-c2ccc(F)cc2)C1 (configuration not stated),i,.,.,.,.,?
COCC(C)n1c(C)cc(C(=O)CSc2nc3ccccc3c(=O)[nH]2)c1C (configuration not stated),21µM*,-15,-1,-2%,?,2.6µM*
CCN(CC)S(=O)(=O)c1ccc2c(c1)c(=O)c(C(=O)NCc1cccs1)cn2C,i,6,-10,-125%,-31%,6.5µM*
Cc1ccc2oc(=O)n(CCCOc3ccccc3C)c2c1,i,18,-11,-12%,17%,?
COc1ccc(CCNC(=O)CCn2c(=O)c3ccccc3n(CC(=O)Nc3ccc(C)cc3C)c2=O)cc1OC,i,.,.,.,.,i
Cc1ccccc1CN1Cc2cccc3c2[C@H](C=CC3)CC1=O,i,.,.,.,.,?
COc1ccccc1C1CCN(Cc2ccc(C)cc2)CC1,i,39,-84*,-1%,-9%,i
O=C(N[C@@H](Cc1ccccc1)C(=O)NC1CCCCCC1)c1ccco1,?,-27,-5,1%,-4%,5.2µM*
CCOC(=O)C1CCN(C(c2ccccn2)c2c(C)[nH]c3ccccc23)CC1 (configuration not stated),18µM*,-7,12,?,21µM*,i
Cc1cc(NC(=O)C(C)Sc2nc(-c3cccs3)nc3ccccc23)no1 (configuration not stated),i,1,-2,?,?,?
CN(c1ccc([N+](=O)[O-])cc1C(=O)Nc1ccccc1)C1CCCCC1,i,8,-10,9%,-1%,13µM*
COc1ccc(-c2nnc(SCC(=O)Nc3cccc(F)c3)s2)cc1,i,.,.,.,.,i
COc1ccccc1CNC(=O)c1csc2c1CCCC2,i,11,-10,-8%,-2%,i
CSc1nc(N)nc(SCC(=O)c2ccc(C)cc2)c1C#N,i,7,-3,?,5.8µM*,i
